In PubChem BioAssay (NCATS) one finds outcome data, which are given here for 40 compounds.

Inconclusive results are not listed. Active and inactive are the calls of the source. Calls follow the shape of the dose curve; as a rule, active = well fitted curve in either direction with a large enough effect (not every such curve was filed as active); inconclusive = small, poorly fitted or top-dose-only effect, or another doubt; inactive = flat fitted curve, though single readings scatter.

In the experiment the target is Mitogen-activated protein kinase 10 (Mus musculus) (UniProt Q61831). Briefly: JNK3 AlphaScreen Assay (AID 530).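 Also: kinase came from lysate of stimulated human HepG2 cells.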 The conditions noted are these: JNK3 lysate, c-Jun phosphorylation; series mostly up to 57.1 µM. The source says:
NIH Chemical Genomics Center [NCGC]
NIH Molecular Libraries Screening Centers Network [MLSCN]
The c-jun N-terminal kinase (JNK) family are serine/threonine protein kinases that phosphorylate c-jun, a component of the transcription factor […] (AP-1). JNK kinases are members of the mitogen-activated protein kinase family including the extracellular regulated kinases and p38 kinases. Three JNK genes (JNK 1, 2, and 3) have been identified in humans so far. JNK1 and JNK2 have a broad distribution and JNK3 is primarily found in neuronal tissues and cardiac myocytes.
JNK3 has been under consideration as a target for the treatment of neurodegenerative disorders. […] JNK pathway is also involved in pathological process in a mouse model of Parkinson's disease (Xia et al., 2001).
Given these potential tissue distributions and links to neuroprotection, JNK3 inhibitors should provide useful investigational tools to study the role of this kinase in several diseases including, arthritis, stroke, myocardial infarction, ischemic injury and Parkinson's disease.
A homogeneous AlphaScreen is developed to measure the activity of JNK3. AlphaScreen is a two bead-based proximity-dependent chemical energy transfer luminescent assay platform. The phosphorylation of a biotinylated c-jun substrate by JNK3 can be detected with an antibody raised against phosphorylated c-jun. This process brings streptavidin donor beads and Protein-A acceptor beads to within a proximity range of <200 nm, and subsequently lead a chemical luminescent reaction upon exciting donor beads with 680 nm laser excitation light. Inhibition of JNK3 activity by small molecules and subsequent decrease in the antibody binding to biotinylated c-jun could attenuate or abolish this chemical luminescent reaction.
Yang DD, Kuan CY, Whitmarsh AJ, Rincon M, Zheng TS, Davis RJ, Rakic P and Flavell RA (1997) Absence of excitotoxicity-induced apoptosis in the hippocampus of mice lacking the Jnk3 gene. Nature 389:865-870. [PMID: 9349820]
Herdegen T, Claret FX, Kallunki T, Martin-Villalba A, Winter C, Hunter T, and Karin M (1998) Lasting N-terminal phosphorylation of c-Jun and activation of c-Jun N-terminal kinases after neuronal injury. J.Neurosci. 18:5124-5135. [PMID: 9651196]
Xia XG, Harding T, Weller M, Bieneman A, Uney JB and Schulz JB (2001) Gene transfer of the JNK interacting protein-1 protects dopaminergic neurons in the MPTP model of Parkinson's disease. Proc.Natl.Acad.Sci.U.S.A. 98:10433-10438.
NCGC Assay Protocol Summary:
GST-cJun (1-79) (Stratagene, La Jolla CA, #205145) was biotnylated by PerkinElmer (PerkinElmer-BioSignalInc. Montreal, Canada) and was detectable by the streptavidin Donor beads. Anti-(phospho)cJun (Ser73) antibody was from UpState (Charlottesvilles, VA, #06-659). JNK3-containing lysates were generated from HepG2 cells and pre-activated by interleukin1-beta and tumor necrosis factor alpha. All reagents were stored at -20 C before using. Phosphorylated biotinylated-GST-cJun was recognized by Anti-(phospho)cJun (Ser73) antibody and this process brings acceptor and donor beads together. Therefore JNK3 phosphorylation of cJun can be measured by Alpha reading by EnVision (PerkinElmer, Boston, MA).
The composition of kinase buffer was (in mM) 20 tris- HCl (pH 7.6) 10 MgCl2, 1 DTT, and 0.1 Na3VO4 and 0.01% Tween-20. Beads were diluted in detection buffer containing (in mM) 20 tris-HCl (pH 7.7), 20 NaCl and 80 EDTA and 0.3% BSA. The assay was performed at room temperature. All compounds were screened as titrations from 0.6 nM to 46 uM final concentration. The assay was performed in 1536-well format (white solid bottom and untreated) as follows:
Sequence,Parameter,Value,Description
1,Reagent,3 uL,Biotin-GST-cJun, Anti-(phospho)cJun and pre-activated JNK3-containing lysates
2,Compound,23 nL,Final concentration was 0.6nM to 46uM
3,Time,15 minutes,Room Temperature
4,Reagent,1 uL,ATP final concentration 10uM
6,Reagent,0.5 uL,2ng/well bead mixture
[…]
In general terms: Bead proximity is the source of the signal in Alpha formats.
Turning to `CN1CCN(c2ccc3ccccc3n2)CC1`, the call was inactive.

As for `C#CCN1C(C)=C(C(=O)CCO)[C@@H](c2cccc(-n3oo3)c2)C(C(=O)OC)=C1C`, the compound was classed as inactive.

Take `C/C(=C\[C@@H](N)C(=O)O)CP(=O)(O)O`: the outcome was inactive.

Regarding `O=C1CC[C@@]2(O)[C@H]3Cc4ccc(O)c5c4[C@@]2(CCN3CC2CC2)[C@@H]1O5`, the outcome was inactive.

On to `CCCn1c(C)c(C(=O)c2cccc3ccccc23)c2ccccc21`, for which the call was inactive.

With `N[C@H](CCCCCP(=O)(O)O)C(=O)O`, the compound was classed as inactive.

`COc1ccn(C)c(=O)c1C#N`: the compound was classed as inactive.

Consider `CC(=O)O[C@@H]1CN2CCC1CC2`, for which the compound was classed as inactive.

As to `NC[C@H](CP(=O)(O)O)c1ccc(Cl)cc1`, the compound was called inactive.

Turning to `N[C@@]1(C(=O)O)CC[C@H](C(=O)O)C1`, the compound was called inactive.

With `C(=C/c1ccccc1)/CN1CCN(CCOC(c2ccccc2)c2ccccc2)CC1`, the compound was classed as inactive.

Regarding `O=C(Cc1ccc(Cl)c(Cl)c1)N1CCCC[C@H]1CN1CCCC1`, the call was inactive.

Turning to `COC1=CC(=O)OC(CCc2ccc3c(c2)OCO3)C1` (stereo not given), the result was inactive.

For the compound `NC(=NCc1ccc(Cl)cc1)SCCCc1cnc[nH]1`, the call was inactive.

Turning to `Oc1c(Cl)c(Cl)c(Cl)c(Cl)c1Cl`, the compound was classed as inactive.

With `CCOc1cc(C=O)ccc1O`, the compound was called inactive.

Regarding `C/C(=C\C=C/[C@@H](C)C(=O)O)[C@H]1CN[C@H](C(=O)O)[C@@H]1CC(=O)O`, the outcome was inactive.

With `C[C@H](N)Cc1c[nH]c2ccc(O)cc12`, the call was inactive.

For the compound `COC(=O)c1ccccc1C(=O)OC`, the compound was called inactive.

For `COC(=O)/C=C\C(=O)N[C@@H]1CC[C@@]2(O)[C@H]3Cc4ccc(O)c5c4[C@@]2(CCN3CC2CC2)[C@@H]1O5`, the outcome was inactive.

`CN(C(=O)Cc1ccccc1)[C@H](CN1CCCC1)c1ccccc1`: the compound was classed as inactive.

Take `Cc1cccc([C@H](C)c2cnc[nH]2)c1C`: the outcome was inactive.

For the compound `CC(C)NC[C@H](O)c1ccc(N)c(C#N)c1`, the compound was classed as inactive.

On to `Oc1ccc2c3c1O[C@H]1c4[nH]c5c(c4C[C@@]4(O)[C@@H](C2)N(CC2CC2)CC[C@]314)C[C@]1(O)[C@H]2Cc3ccc(O)c4c3[C@@]1(CCN2CC1CC1)[C@@H]5O4`, for which the result was inactive.

For `CC(=O)/C=C/c1ccccc1`, the compound was called inactive.

Take `O[C@@H]1[C@H](O)[C@H]2[C@@H](O)CCN2C[C@@H]1O`: the compound was classed as inactive.

As to `C=CCN1C[C@H](C)N([C@H](c2ccc(C(=O)N(CC)CC)cc2)c2cccc(O)c2)C[C@H]1C`, the result was inactive.

In the case of `C[C@]12N[C@@H](Cc3ccccc31)c1ccccc12`, the call was inactive.

Consider `C=CCN1CC[C@@]23c4c5ccc(O)c4O[C@H]2/C(=N\N=C2/CC[C@@]4(O)[C@H]6Cc7ccc(O)c8c7[C@@]4(CCN6CC=C)[C@@H]2O8)CC[C@]3(O)[C@@H]1C5`, for which the compound was classed as inactive.

For the compound `CN1C(=O)COc2c(C(=O)N[C@@H]3CN4CCC3CC4)cc(Cl)cc21`, the result was inactive.

Turning to `C[C@H](N)Cc1cnc[nH]1`, the compound was called inactive.

As to `Cl.Cl.Cl.Cl.Cl.Cl.N.N.N.N.NNNNN.NNNNN.O.O.[Ru].[Ru].[Ru]`, the result was inactive.

In the case of `CCCN(CCC)[C@@H]1CCc2c(OC)cccc2[C@@H]1C`, the compound was called inactive.

On to `COc1ccc2[nH]cc(C3=CCNCC3)c2c1`, for which the compound was classed as inactive.

Take `COc1ccc2c(c1)[nH]c1c(C)nccc12`: the call was inactive.

With `CC[C@H](Oc1ccc(Cl)cc1)C(=O)OC1C[C@H]2CC[C@@H](C1)N2C` (stereo not given in full), the result was inactive.

Take `N[C@H](CP(=O)(O)O)C(=O)O`: the outcome was inactive.

As to `Oc1ccccc1Cl`, the compound was classed as inactive.

As for `NC(=NCCc1ccc(I)cc1)SCCCc1cnc[nH]1`, the call was inactive.

For the compound `C=C(C)CN1CC[C@@]23c4c5ccc(O)c4O[C@H]2c2[nH]c4ccccc4c2C[C@]3(O)[C@@H]1C5`, the compound was classed as inactive.
